Measurements published in the supplement of paper PMC9446081.
± gives the standard deviation of the averaged measurements.

Target: DNA ligase (UniProt B1XA82)
Test: relative enzymatic activity vs untreated control (fraction); higher = less inhibition
Conditions: 100 µM; incubation time: 2 h at 37 C
Protocol: (§1)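 In vitro enzymatic inhibition assays (ProFoldin kits) for 12 purified essential E. coli enzymes or complexes, each treated with 218 active antibacterial compounds at 100 µM for 2 h at 37°C. Read-outs were fluorescence or absorbance (phosphate detection, dye binding), converted to activity via standard curves and expressed relative to untreated DMSO controls.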

DNA ligase, sequence (B1XA82 whole entry): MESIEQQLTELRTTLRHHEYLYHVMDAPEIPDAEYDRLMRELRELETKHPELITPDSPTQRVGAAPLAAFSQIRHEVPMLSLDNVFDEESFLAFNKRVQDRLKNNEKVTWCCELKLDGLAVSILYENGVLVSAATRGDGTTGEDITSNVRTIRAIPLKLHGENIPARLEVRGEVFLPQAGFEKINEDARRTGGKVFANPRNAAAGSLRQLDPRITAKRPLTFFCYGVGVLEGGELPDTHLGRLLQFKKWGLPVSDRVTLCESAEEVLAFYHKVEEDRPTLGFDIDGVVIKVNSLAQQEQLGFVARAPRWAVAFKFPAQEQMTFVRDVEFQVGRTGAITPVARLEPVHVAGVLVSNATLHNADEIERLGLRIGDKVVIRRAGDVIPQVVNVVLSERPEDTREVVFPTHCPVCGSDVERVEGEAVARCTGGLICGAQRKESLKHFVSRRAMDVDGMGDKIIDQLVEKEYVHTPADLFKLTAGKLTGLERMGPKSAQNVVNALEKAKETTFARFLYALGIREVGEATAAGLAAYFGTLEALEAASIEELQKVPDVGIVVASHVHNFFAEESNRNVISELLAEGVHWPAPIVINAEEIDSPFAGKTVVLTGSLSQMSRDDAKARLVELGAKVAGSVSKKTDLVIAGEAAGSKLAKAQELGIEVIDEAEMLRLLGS

Compound	relative enzymatic activity
Cc1cn(C2CC(N=[N+]=[N-])C(CO)O2)c(=O)[nH]c1=O (stereo unspecified)	1.38 ± 0.076
CCOC(=O)OC(C)OC(=O)C1N2C(=O)C(NC(=O)C(N)c3ccccc3)C2SC1(C)C.Cl (stereo unspecified)	0.901 ± 0.089
Cn1nnnc1SCC1=C(C(=O)[O-])N2C(=O)C(NC(=O)C(O)c3ccccc3)C2SC1.[Na+] (stereo unspecified)	1.42 ± 0.27
CNC1C(OC2C(OC3C(O)C(O)C(NC(=N)N)C(O)C3NC(=N)N)OC(C)C2(O)CO)OC(CO)C(O)C1O.O=S(=O)(O)O (stereo unspecified)	1.11 ± 0.19
CON=C(C(=O)NC1C(=O)N2C(C(=O)OCOC(=O)C(C)(C)C)=C(C=Cc3scnc3C)CSC12)c1csc(N)n1 (stereo unspecified)	1.24 ± 0.4
COC1(NC(=O)C(C(=O)[O-])c2ccc(O)cc2)C(=O)N2C(C(=O)[O-])=C(CSc3nnnn3C)COC21.[Na+].[Na+] (stereo unspecified)	1.25 ± 0.16
Nc1c2ccccc2nc2ccccc12	0.519 ± 0.092
O=C1OC(=O)[C@H]2[C@@H]1[C@H]1CC[C@H]2O1	1.15 ± 0.085
CC(=O)On1cc(F)c(=O)[nH]c1=O	0.979 ± 0.23
N[C@@H](C(=O)N[C@@H]1C(=O)N2C(C(=O)O)=C(Cl)CS[C@H]12)c1ccccc1	1.02 ± 0.078
CC1(C)S[C@@H]2[C@H](NC(=O)[C@H](NC(=O)N3CCNC3=O)c3ccccc3)C(=O)N2[C@H]1C(=O)O	0.934 ± 0.038
COc1ccc(Cc2cnc(N)nc2N)cc1OC	1.55 ± 0.21
CN1CCN(c2c(F)cc3c(=O)c(C(=O)O)cn4c3c2OCN4C)CC1	0.908 ± 0.041
COc1cc(Cc2cnc(N)nc2N)cc(OC)c1OC	1.12 ± 0.24
C[C@H]1[C@H](NC(=O)/C(=N\OC(C)(C)C(=O)O)c2csc(N)n2)C(=O)N1S(=O)(=O)O	0.815 ± 0.086
CC(N)O.Cc1cc(CC(C)CC(C)(C)C)n(O)c(=O)c1 (stereo unspecified)	1.17 ± 0.13
COc1cc2c(cc1OC)C(=O)C(CC1CCN(Cc3ccccc3)CC1)C2.Cl (stereo unspecified)	1.19 ± 0.057
CON=C(C(=O)NC1C(=O)N2C(C(=O)O)=C(C[N+]3(C)CCCC3)CSC12)c1csc(N)n1.[Cl-] (stereo unspecified)	1.345 ± 0.0088
CCn1cc(C(=O)O)c(=O)c2cc(F)c(N3CCNC(C)C3)c(F)c21.Cl (stereo unspecified)	1.442 ± 0.0066

Compound	relative enzymatic activity
O=c1[nH]c(=O)n(C2CC(O)C(CO)O2)cc1F (stereo unspecified)	1.15 ± 0.19
CN(C)c1ccc(O)c2c1CC1CC3C(N(C)C)C(O)=C(C(N)=O)C(=O)C3(O)C(O)=C1C2=O.Cl (stereo unspecified)	0.831 ± 0.21
C=C1c2cccc(O)c2C(=O)C2=C(O)C3(O)C(=O)C(C(N)=O)=C(O)C(N(C)C)C3C(O)C12.Cl (stereo unspecified)	0.963 ± 0.19
CO/N=C(\C(=O)N[C@@H]1C(=O)N2C(C(=O)O)=C(CSc3nnnn3C)CS[C@H]12)c1csc(N)n1	0.749 ± 0.049
Nc1nc(C(=CCC(=O)O)C(=O)NC2C(=O)N3C(C(=O)O)=CCSC23)cs1 (stereo unspecified)	1.1 ± 0.24
NCCONC(=O)[C@@H]1CC[C@@H]2CN1C(=O)N2OS(=O)(=O)O	1.08 ± 0.078
CC[C@H]1OC(=O)C[C@@H](O)[C@H](C)[C@@H](O[C@@H]2O[C@H](C)C[C@H](N(C)C)[C@H]2O)[C@@H](CC=O)C[C@@H](C)C(=O)/C=C/[C@]2(C)O[C@H]2[C@@H]1C	0.912 ± 0.064
N[C@@H](C(=O)N[C@@H]1C(=O)N2C(C(=O)O)=C(Cl)CC[C@H]12)c1ccccc1	0.931 ± 0.12
CO/N=C(\C(=O)N[C@@H]1C(=O)N2C(C(=O)O)=C(C)CS[C@H]12)c1csc(N)n1	0.904 ± 0.086
NCC1OC(OC2C(N)CC(N)C(OC3OC(CO)C(O)C(N)C3O)C2O)C(N)CC1O (stereo unspecified)	1.02 ± 0.084
NC(=O)N/N=C/c1ccc([N+](=O)[O-])o1	0.974 ± 0.26
CCC=C(C(=O)NC1C(=O)N2C(C(=O)OCOC(=O)C(C)(C)C)=C(COC(N)=O)CSC12)c1csc(N)n1.Cl (stereo unspecified)	0.883 ± 0.11
CC(O)C1C(=O)N2C(C(=O)O)=C(SC3CNC(C(=O)N(C)C)C3)C(C)C12 (stereo unspecified)	1.45 ± 0.021
CN(C)C1C(O)=C(C(N)=O)C(=O)C2(O)C(O)=C3C(=O)c4c(O)cccc4C(C)(O)C3CC12.Cl (stereo unspecified)	1.03 ± 0.033
Cc1cc(=O)c(C(=O)N[C@@H](C(=O)N[C@@H]2C(=O)N3C(C(=O)O)=C(CSc4nnnn4C)CS[C@H]23)c2ccc(O)cc2)c[nH]1	0.862 ± 0.016
CCN1CCN(C(=O)NC(C(=O)NC2C(=O)N3C(C(=O)O)=C(CSc4nnnn4C)CSC23)c2ccc(O)cc2)C(=O)C1=O (stereo unspecified)	1.35 ± 0.11
Nc1nc(/C(=N/O)C(=O)N[C@@H]2C(=O)N3C(C(=O)O)=C(/C=C4\CCN([C@@H]5CCNC5)C4=O)CS[C@H]23)ns1	0.901 ± 0.11
CC(NCCCc1cccc(C(F)(F)F)c1)c1cccc2ccccc12.Cl (stereo unspecified)	1.1 ± 0.31

Target: DNA polymerase (UniProt P10443)
Sequence (P10443 whole entry): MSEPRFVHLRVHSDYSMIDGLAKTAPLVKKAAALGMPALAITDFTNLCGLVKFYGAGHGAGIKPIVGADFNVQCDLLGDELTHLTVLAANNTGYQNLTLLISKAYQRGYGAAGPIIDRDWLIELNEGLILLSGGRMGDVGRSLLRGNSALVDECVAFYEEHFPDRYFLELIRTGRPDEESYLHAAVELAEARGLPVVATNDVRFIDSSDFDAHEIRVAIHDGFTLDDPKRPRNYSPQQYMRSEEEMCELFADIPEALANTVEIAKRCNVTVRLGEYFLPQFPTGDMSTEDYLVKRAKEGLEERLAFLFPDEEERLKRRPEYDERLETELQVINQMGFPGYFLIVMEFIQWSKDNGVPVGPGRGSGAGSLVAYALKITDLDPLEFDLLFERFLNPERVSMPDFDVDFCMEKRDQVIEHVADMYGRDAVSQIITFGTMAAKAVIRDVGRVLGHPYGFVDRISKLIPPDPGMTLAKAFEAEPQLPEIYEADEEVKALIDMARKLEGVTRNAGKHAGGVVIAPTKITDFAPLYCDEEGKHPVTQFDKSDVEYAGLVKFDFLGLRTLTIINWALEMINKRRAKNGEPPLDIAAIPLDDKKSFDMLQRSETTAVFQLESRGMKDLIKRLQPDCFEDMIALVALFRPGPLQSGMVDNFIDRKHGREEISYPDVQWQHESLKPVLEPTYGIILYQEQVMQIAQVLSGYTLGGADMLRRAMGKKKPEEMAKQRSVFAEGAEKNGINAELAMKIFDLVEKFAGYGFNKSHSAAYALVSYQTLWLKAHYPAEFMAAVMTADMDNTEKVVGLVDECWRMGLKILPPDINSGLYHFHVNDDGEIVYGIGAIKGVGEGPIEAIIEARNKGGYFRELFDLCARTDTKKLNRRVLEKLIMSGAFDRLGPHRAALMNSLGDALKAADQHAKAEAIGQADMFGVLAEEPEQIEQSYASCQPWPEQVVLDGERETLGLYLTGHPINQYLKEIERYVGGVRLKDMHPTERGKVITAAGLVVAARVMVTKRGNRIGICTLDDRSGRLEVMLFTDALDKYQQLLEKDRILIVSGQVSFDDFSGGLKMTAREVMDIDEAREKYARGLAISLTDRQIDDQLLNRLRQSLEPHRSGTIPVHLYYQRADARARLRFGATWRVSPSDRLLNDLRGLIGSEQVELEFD
Test: as above
Conditions: 100 µM; incubation time: 2 h at 37 C
Protocol: as §1

Compound	relative enzymatic activity
Cc1cn(C2CC(N=[N+]=[N-])C(CO)O2)c(=O)[nH]c1=O (stereo unspecified)	1.3 ± 0.36
CCOC(=O)OC(C)OC(=O)C1N2C(=O)C(NC(=O)C(N)c3ccccc3)C2SC1(C)C.Cl (stereo unspecified)	1.09 ± 0.16
Cn1nnnc1SCC1=C(C(=O)[O-])N2C(=O)C(NC(=O)C(O)c3ccccc3)C2SC1.[Na+] (stereo unspecified)	1.19 ± 0.25
CNC1C(OC2C(OC3C(O)C(O)C(NC(=N)N)C(O)C3NC(=N)N)OC(C)C2(O)CO)OC(CO)C(O)C1O.O=S(=O)(O)O (stereo unspecified)	1.38 ± 0.47
CON=C(C(=O)NC1C(=O)N2C(C(=O)OCOC(=O)C(C)(C)C)=C(C=Cc3scnc3C)CSC12)c1csc(N)n1 (stereo unspecified)	1.24 ± 0.33
COC1(NC(=O)C(C(=O)[O-])c2ccc(O)cc2)C(=O)N2C(C(=O)[O-])=C(CSc3nnnn3C)COC21.[Na+].[Na+] (stereo unspecified)	1.27 ± 0.34
Nc1c2ccccc2nc2ccccc12	1.01 ± 0.28
O=C1OC(=O)[C@H]2[C@@H]1[C@H]1CC[C@H]2O1	1.01 ± 0.012
CC(=O)On1cc(F)c(=O)[nH]c1=O	1.03 ± 0.18
N[C@@H](C(=O)N[C@@H]1C(=O)N2C(C(=O)O)=C(Cl)CS[C@H]12)c1ccccc1	1.1 ± 0.25
CC1(C)S[C@@H]2[C@H](NC(=O)[C@H](NC(=O)N3CCNC3=O)c3ccccc3)C(=O)N2[C@H]1C(=O)O	1.06 ± 0.04
COc1ccc(Cc2cnc(N)nc2N)cc1OC	1.21 ± 0.22
CN1CCN(c2c(F)cc3c(=O)c(C(=O)O)cn4c3c2OCN4C)CC1	1.17 ± 0.21
O=C(O)c1cn(C2CC2)c2cc(N3CCNCC3)c(F)cc2c1=O	0.688 ± 0.4
COc1cc(Cc2cnc(N)nc2N)cc(OC)c1OC	1.36 ± 0.46
C[C@H]1[C@H](NC(=O)/C(=N\OC(C)(C)C(=O)O)c2csc(N)n2)C(=O)N1S(=O)(=O)O	1.23 ± 0.28
CC(N)O.Cc1cc(CC(C)CC(C)(C)C)n(O)c(=O)c1 (stereo unspecified)	1.16 ± 0.23
COc1cc2c(cc1OC)C(=O)C(CC1CCN(Cc3ccccc3)CC1)C2.Cl (stereo unspecified)	1.18 ± 0.28
CON=C(C(=O)NC1C(=O)N2C(C(=O)O)=C(C[N+]3(C)CCCC3)CSC12)c1csc(N)n1.[Cl-] (stereo unspecified)	1.28 ± 0.35
CCn1cc(C(=O)O)c(=O)c2cc(F)c(N3CCNC(C)C3)c(F)c21.Cl (stereo unspecified)	1.29 ± 0.3

Compound	relative enzymatic activity
O=c1[nH]c(=O)n(C2CC(O)C(CO)O2)cc1F (stereo unspecified)	1.2 ± 0.26
CN(C)c1ccc(O)c2c1CC1CC3C(N(C)C)C(O)=C(C(N)=O)C(=O)C3(O)C(O)=C1C2=O.Cl (stereo unspecified)	0.908 ± 0.4
C=C1c2cccc(O)c2C(=O)C2=C(O)C3(O)C(=O)C(C(N)=O)=C(O)C(N(C)C)C3C(O)C12.Cl (stereo unspecified)	0.187 ± 0.022
CO/N=C(\C(=O)N[C@@H]1C(=O)N2C(C(=O)O)=C(CSc3nnnn3C)CS[C@H]12)c1csc(N)n1	1.15 ± 0.25
Nc1nc(C(=CCC(=O)O)C(=O)NC2C(=O)N3C(C(=O)O)=CCSC23)cs1 (stereo unspecified)	0.742 ± 0.27
NCCONC(=O)[C@@H]1CC[C@@H]2CN1C(=O)N2OS(=O)(=O)O	1.13 ± 0.22
CC[C@H]1OC(=O)C[C@@H](O)[C@H](C)[C@@H](O[C@@H]2O[C@H](C)C[C@H](N(C)C)[C@H]2O)[C@@H](CC=O)C[C@@H](C)C(=O)/C=C/[C@]2(C)O[C@H]2[C@@H]1C	1.17 ± 0.26
N[C@@H](C(=O)N[C@@H]1C(=O)N2C(C(=O)O)=C(Cl)CC[C@H]12)c1ccccc1	1.03 ± 0.087
CO/N=C(\C(=O)N[C@@H]1C(=O)N2C(C(=O)O)=C(C)CS[C@H]12)c1csc(N)n1	0.906 ± 0.062
NCC1OC(OC2C(N)CC(N)C(OC3OC(CO)C(O)C(N)C3O)C2O)C(N)CC1O (stereo unspecified)	1.33 ± 0.47
NC(=O)N/N=C/c1ccc([N+](=O)[O-])o1	1.04 ± 0.16
Cc1nnc(SCC2=C(C(=O)[O-])N3C(=O)C(NC(=O)Cn4cnnn4)C3SC2)s1.[Na+] (stereo unspecified)	1.45 ± 0.57
CCC=C(C(=O)NC1C(=O)N2C(C(=O)OCOC(=O)C(C)(C)C)=C(COC(N)=O)CSC12)c1csc(N)n1.Cl (stereo unspecified)	1.17 ± 0.27
CC(O)C1C(=O)N2C(C(=O)O)=C(SC3CNC(C(=O)N(C)C)C3)C(C)C12 (stereo unspecified)	1.26 ± 0.3
CN(C)C1C(O)=C(C(N)=O)C(=O)C2(O)C(O)=C3C(=O)c4c(O)cccc4C(C)(O)C3CC12.Cl (stereo unspecified)	1.37 ± 0.52
Cc1cc(=O)c(C(=O)N[C@@H](C(=O)N[C@@H]2C(=O)N3C(C(=O)O)=C(CSc4nnnn4C)CS[C@H]23)c2ccc(O)cc2)c[nH]1	1.08 ± 0.15
CCN1CCN(C(=O)NC(C(=O)NC2C(=O)N3C(C(=O)O)=C(CSc4nnnn4C)CSC23)c2ccc(O)cc2)C(=O)C1=O (stereo unspecified)	1.23 ± 0.34
Nc1nc(/C(=N/O)C(=O)N[C@@H]2C(=O)N3C(C(=O)O)=C(/C=C4\CCN([C@@H]5CCNC5)C4=O)CS[C@H]23)ns1	1.08 ± 0.3
CC(NCCCc1cccc(C(F)(F)F)c1)c1cccc2ccccc12.Cl (stereo unspecified)	1.18 ± 0.25
